Source: PubChem BioAssay (NCI)
Compounds without any hit were thinned out: in the full panel of roughly 83,000, 20% have a hit.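 Cell lines were cultured in 96-well plates, exposed to a single compound concentration, and assessed for percent growth 48 hours later.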 The source made the active and inactive calls. How the source made its calls: active means growth percent below 10; inactive means the rest.

Assays:
Experiment in all cases: NCI-60 one-dose screen, 48 h (100 = growth as untreated, 0 = no growth, -100 = all killed)
Conditions in all cases: 10 µM unless noted
MOLT-4 leukemia = test system: MOLT-4 leukemia
SR leukemia = test system: SR leukemia
RPMI-8226 leukemia = test system: RPMI-8226 leukemia
OVCAR-8 ovarian = test system: OVCAR-8 ovarian
OVCAR-5 ovarian = test system: OVCAR-5 ovarian
OVCAR-4 ovarian = test system: OVCAR-4 ovarian
SK-OV-3 ovarian = test system: SK-OV-3 ovarian
IGROV1 ovarian = test system: IGROV1 ovarian
OVCAR-3 ovarian = test system: OVCAR-3 ovarian
HS 578T breast = test system: HS 578T breast
NCI/ADR-RES ovarian = test system: NCI/ADR-RES ovarian
T-47D breast = test system: T-47D breast
MDA-MB-435 melanoma = test system: MDA-MB-435 melanoma
SW-620 colon = test system: SW-620 colon
MCF7 breast = test system: MCF7 breast
HCT-116 colon = test system: HCT-116 colon
HCC-2998 colon = test system: HCC-2998 colon
KM12 colon = test system: KM12 colon
BT-549 breast = test system: BT-549 breast

Measured: growth

Nc1ccc2c(c1)Cc1cc(Br)ccc1-2
inactive: MOLT-4 leukemia 71% | SR leukemia 84.6% | RPMI-8226 leukemia 79.8% | OVCAR-8 ovarian 107% | OVCAR-5 ovarian 110% | OVCAR-4 ovarian 99.9% | SK-OV-3 ovarian 101% | IGROV1 ovarian 104% | OVCAR-3 ovarian 114% | HS 578T breast 111% | NCI/ADR-RES ovarian 101% | T-47D breast 102% | MDA-MB-435 melanoma 111% | SW-620 colon 108% | MCF7 breast 64.7% | HCT-116 colon 98.2% | HCC-2998 colon 99.7% | KM12 colon 105%

CCCC[C@H](NC(=O)[C@H]1CCCN1C)C(=O)N(C)[C@H](C[C@@H](OC(C)=O)c1nc(C(=O)N[C@@H](Cc2ccccc2)C[C@H](C)C(=O)OCC)cs1)C(C)C
inactive: MOLT-4 leukemia 14.5% | RPMI-8226 leukemia 16.6% | OVCAR-8 ovarian 20% | OVCAR-5 ovarian 32.7% | OVCAR-4 ovarian 66.5% | SK-OV-3 ovarian 17.2% | IGROV1 ovarian 29.7% | HS 578T breast 12.6% | T-47D breast 54.4% | SW-620 colon 22.1% | KM12 colon 13.6%
active: SR leukemia 6.28% | OVCAR-3 ovarian 8.32% | NCI/ADR-RES ovarian 7.13% | BT-549 breast -21.7% | MDA-MB-435 melanoma -28.6%

CN1C(=O)C(=Cc2cn(CCCCCCn3c4ccccc4c(=O)c4ccccc43)c3ccccc23)C(=O)N(C)C1=O
inactive: MOLT-4 leukemia 97.5% | SR leukemia 77% | RPMI-8226 leukemia 103% | OVCAR-8 ovarian 95.2% | OVCAR-5 ovarian 77% | OVCAR-4 ovarian 95.2% | SK-OV-3 ovarian 87% | IGROV1 ovarian 90.5% | OVCAR-3 ovarian 102% | HS 578T breast 101% | NCI/ADR-RES ovarian 90.7% | T-47D breast 75% | MDA-MB-435 melanoma 107% | SW-620 colon 103% | MCF7 breast 81.1% | HCT-116 colon 85.5% | HCC-2998 colon 99.4% | KM12 colon 98.7%

COC(=O)[C@@H](C)C[C@H](Cc1ccccc1)NC(=O)c1nc([C@@H](C[C@H](C(C)C)N(C)C(=O)[C@@H](NC(=O)[C@H]2CCCCN2C)C(C)C)OC(C)=O)sc1C
inactive: MOLT-4 leukemia 11.1% | RPMI-8226 leukemia 18.2% | OVCAR-8 ovarian 15% | OVCAR-5 ovarian 41.4% | OVCAR-4 ovarian 50.6% | SK-OV-3 ovarian 29.9% | IGROV1 ovarian 22.7% | HS 578T breast 13.7% | NCI/ADR-RES ovarian 16.5% | SW-620 colon 20.1% | MCF7 breast 12.3% | HCC-2998 colon 13.8%
active: SR leukemia 4.24% | OVCAR-3 ovarian -37.8% | BT-549 breast -23.4% | MDA-MB-435 melanoma -31.5% | HCT-116 colon 2.54% | KM12 colon 8.06%

Cc1ccc(N2COOC3(OOC2)C2CC4CC(C2)CC3C4)cc1
inactive: MOLT-4 leukemia 79.3% | SR leukemia 46.4% | RPMI-8226 leukemia 102% | OVCAR-8 ovarian 99% | OVCAR-5 ovarian 101% | OVCAR-4 ovarian 101% | SK-OV-3 ovarian 101% | IGROV1 ovarian 45.2% | OVCAR-3 ovarian 102% | HS 578T breast 109% | NCI/ADR-RES ovarian 95.6% | T-47D breast 82.7% | MDA-MB-435 melanoma 93.2% | SW-620 colon 108% | MCF7 breast 77.6% | HCT-116 colon 89% | HCC-2998 colon 107% | KM12 colon 90.6%

CC(=O)O[C@H]1C(=O)[C@@]2(C)[C@H]([C@H](OC(=O)c3ccccc3)[C@]3(O)C[C@H](OC(=O)[C@H](OC(=O)OC[C@H]4COC(C)(C)O4)[C@@H](NC(=O)c4ccccc4)c4ccccc4)C(C)=C1C3(C)C)[C@]1(OC(C)=O)CO[C@@H]1C[C@@H]2O
active: RPMI-8226 leukemia 6.27% | OVCAR-5 ovarian 6.17% | OVCAR-3 ovarian 6.13% | HS 578T breast 3.36% | BT-549 breast 9.68% | MDA-MB-435 melanoma -73.7% | HCT-116 colon 4.97% | HCC-2998 colon 1.92%
inactive: MOLT-4 leukemia 11.7% | SR leukemia 17.9% | OVCAR-8 ovarian 15.9% | OVCAR-4 ovarian 55.6% | SK-OV-3 ovarian 22.2% | IGROV1 ovarian 18.8% | NCI/ADR-RES ovarian 70.1% | SW-620 colon 27.8% | KM12 colon 11.9%

CCCC(C)C1(CC)C(=O)NC(=O)N(C)C1=O (centres undefined)
inactive: MOLT-4 leukemia 101% | SR leukemia 95% | RPMI-8226 leukemia 103% | OVCAR-8 ovarian 98.8% | OVCAR-5 ovarian 109% | OVCAR-4 ovarian 108% | SK-OV-3 ovarian 89.3% | IGROV1 ovarian 96.6% | OVCAR-3 ovarian 108% | HS 578T breast 99.4% | NCI/ADR-RES ovarian 104% | BT-549 breast 105% | MDA-MB-435 melanoma 97.9% | SW-620 colon 101% | MCF7 breast 103% | HCT-116 colon 114% | HCC-2998 colon 97.9% | KM12 colon 110%

CC(=O)O[C@H](C[C@H](C(C)C)N(C)C(=O)[C@@H](NC(=O)[C@H]1CCCCN1C)C(C)C)c1nc(C(=O)N[C@@H](Cc2ccccc2)C[C@H](C)C(=O)O)c(CCOCc2ccccc2)s1
inactive: MOLT-4 leukemia 11% | OVCAR-8 ovarian 10.8% | OVCAR-5 ovarian 35.7% | OVCAR-4 ovarian 37% | SK-OV-3 ovarian 44.6% | IGROV1 ovarian 10.7% | HS 578T breast 11.4% | SW-620 colon 28.3% | MCF7 breast 25.9% | HCC-2998 colon 16.3%
active: SR leukemia 9.77% | RPMI-8226 leukemia -3.42% | OVCAR-3 ovarian -6.07% | NCI/ADR-RES ovarian 9.71% | BT-549 breast -36.6% | MDA-MB-435 melanoma -49.7% | HCT-116 colon -22.2% | KM12 colon 5.5%

O=P1(NCCCl)OCCCN1CCCl (centres undefined)
inactive: MOLT-4 leukemia 101% | SR leukemia 91.2% | RPMI-8226 leukemia 105% | OVCAR-8 ovarian 114% | OVCAR-5 ovarian 106% | OVCAR-4 ovarian 112% | SK-OV-3 ovarian 100% | IGROV1 ovarian 111% | OVCAR-3 ovarian 107% | HS 578T breast 92.7% | NCI/ADR-RES ovarian 110% | BT-549 breast 104% | MDA-MB-435 melanoma 107% | SW-620 colon 98% | MCF7 breast 101% | HCT-116 colon 106% | HCC-2998 colon 107% | KM12 colon 103%
